Inconclusive results are not listed. Entries that show only a call come without a potency. Values without a mark were called inactive. Active and inactive are the calls of the source. Calls follow the shape of the dose curve; as a rule, active = well fitted activation curve with a large enough effect in the signal ratio in the repeat runs (not every such curve was filed as active); inconclusive = weak or mixed curves; inactive = flat fitted curve, though single readings scatter; the % refers to the signal ratio. Where a SMILES comes first, the peptide text is derived from it. [ ]: non-standard residue; d: D form. pGlu = O=C1CC[C@@H](C(=O)O)N1
experiment: qHTS assay to identify small molecule agonists of H2AX (AID 1224845); details: CHO-K1 phospho-H2AX Ser139 HTRF, 3 h; series mostly up to 154 µM
From the text: National Center for Advancing Translational Sciences [NCATS]
NIH Chemical Genomics Center [NCGC]
U.S. Environmental Protection Agency [EPA]
National Institutes of Environmental Health Sciences [NIEHS]
National Toxicology Program [NTP]
U.S. Food and Drug Administration [FDA]
HTRF phospho-H2AX (Ser139) assay (Cisbio Bioassays, US) enables the quantitative detection of the histone variant H2AX when phosphorylated on serine 139. When double-stranded DNA breaks, either by ionizing radiation or endogenous physiological processes, H2AX becomes phosphorylated at Ser139. This phospho-Ser139 serves as a sensitive biomarker for the detection of such breaks, localizing the site of DNA repair. So, HTRF phospho-H2AX Ser139 is a pertinent assay to study genome stability, the cell cycle, DNA repair, and it serves as a biomarker for cancer, and to understand aging. Wild type CHO-K1 cells were used to identify the inducers of Phospho-H2AX Ser 139 from the Tox21 10K compound collections.
Tox21 Assay Protocol Summary:
The CHO-K1 cells suspended in culture medium containing 10% FBS were dispensed at 1000 cells/ 3 ul/well in 1536-well white wall/solid bottom plates (Greiner Bio-One North America, NC) using a Multidrop Combi (Thermo Fisher Scientific Inc., Waltham, MA). After the assay plates were incubated at 37C overnight, 23 nl of compounds at 15 concentrations (from 5-48 columns) or positive control (from 1 to 4 columns) were transferred to the assay plates using a Pintool station (Wako, San Diego, CA) into each well resulting in a final DMSO concentration of 0.76%. After 3hr incubation at 37C, 1 uL/well Supplemented Lysis buffer (diluted 100 fold blocking reagent in lysis buffer) (HTRF Phospho-H2A.X (S139) Assay kit from Cisbio US Inc., Bedford, MA) was added using a Flying Reagent Dispenser (FRD) (Aurora Discovery, CA). After 10sec spin at 1000 rpm in a plate centrifuge, the assay plates were incubated at room temperature for 30 min. Then followed by the addition of 1 uL/well detection buffer (containing a mixture of two antibodies, one labeled with cryptate, Anti pH2AX (S139)-K and another labeled with d2, Anti H2AX-d2) using FRD. After incubation at room temperature for 24 hr, the time resolved fluorescence at excitation 320 nm and emissions at 665 nm and 620 nm was measured using an Envision plate reader (PerkinElmer, Waltham, MA).
Potency is read from the fitted curve at half-maximal effect.

Compound	Potency	activation (H2AX phosphorylation)
CC(C)CCCO	inactive	–
Nc1c2c(nc3c1CCC3)CCCC2	inactive	–
CCCO[Si](OCCC)(OCCC)OCCC	inactive	–
Cc1ccc(-c2ncc(Cl)cc2-c2ccc(S(C)(=O)=O)cc2)cn1	inactive	–
CC(C)(CCC(=O)O)C(=O)O	inactive	–
COc1ccnc(CS(=O)c2nc3cc(OC(F)F)ccc3[nH]2)c1OC (stereo not given)	inactive	–
CN1CCC(=C2c3ccccc3CCc3cccnc32)CC1	inactive	–
OCCCCCO	inactive	–
O=C(O)c1cn(C2CC2)c2cc(N3CCNCC3)c(F)cc2c1=O	inactive	–
Nc1ccn([C@@H]2O[C@H](CO)[C@@H](O)C2O)c(=O)n1 (stereo not given in full)	56.6 µM (active)	–
O=S(=O)(O)c1cccc(S(=O)(=O)O)c1	inactive	–
COc1cc(C(=O)NCc2ccc(OCCN(C)C)cc2)cc(OC)c1OC	inactive	–
CCCCS(=O)(=O)N[C@@H](Cc1ccc(OCCCCC2CCNCC2)cc1)C(=O)O	inactive	–
CN(C)CCCCCCN(C)C	inactive	–
CC1=NS(=O)(=O)c2cc(Cl)ccc2N1	inactive	–
[K+]	inactive	–
CCCCN1C=CN(C)C1	–	-0.0666% [at 31.6 µM]
O=C(O)CCSCCC(=O)O	inactive	–
CCNC(=O)[C@@H]1CCCN1C(=O)[C@H](CCCN=C(N)N)NC(=O)[C@H](CC(C)C)NC(=O)CNC(=O)[C@H](Cc1ccc(O)cc1)NC(=O)[C@H](CO)NC(=O)[C@H](Cc1c[nH]c2ccccc12)NC(=O)[C@H](Cc1cnc[nH]1)NC(=O)[C@@H]1CCC(=O)N1 ([pGlu]HWSYGLRP-NHEt)	inactive	–
CCOCC(C)O (stereo not given)	inactive	–

Compound	Potency	activation (H2AX phosphorylation)
CC(C)C1CCC(O)CC1 (stereo not given)	inactive	–
NC(=O)Cc1cccc2ccccc12	inactive	–
CC1=CC(=O)[C@H]2C[C@@H]1C2(C)C	inactive	–
CC1CCC(CO)CC1 (stereo not given)	inactive	–
CCOC(=O)C(=O)CCCCCCl	inactive	–
CC(=O)O[C@@]12CO[C@@H]1C[C@H](O)[C@@]1(C)C(=O)[C@H](O)C3=C(C)[C@@H](OC(=O)[C@H](O)[C@@H](NC(=O)OC(C)(C)C)c4ccccc4)C[C@@](O)([C@@H](OC(=O)c4ccccc4)[C@H]21)C3(C)C	inactive	–
Cc1c(N)c(=O)n(-c2ccccc2)n1C	inactive	–
NC(N)=NCCN1CCCCCCC1	–	0.429% [at 0.582 µM]
CCCCCCCCCCCCCCC(=O)O	inactive	–
CC1=CCC(O)(C(C)C)CC1 (stereo not given)	inactive	–
C[C@H]1C[C@H]2[C@@H]3CCC4=CC(=O)C=C[C@]4(C)[C@H]3C(=O)C[C@]2(C)[C@@]1(O)C(=O)CO	inactive	–
C=CCCC(=O)O	inactive	–
CCC(=O)OCc1ccccc1	inactive	–
CCCCOCCOC(=O)COc1cc(Cl)c(Cl)cc1Cl	inactive	–
CC(C)(C)C(=O)Oc1ccc(S(=O)(=O)Nc2ccccc2C(=O)NCC(=O)O)cc1	inactive	–
CC[C@H]1OC(=O)[C@H](C)[C@@H](O[C@H]2C[C@@](C)(OC)[C@@H](O)[C@H](C)O2)[C@H](C)[C@@H](O[C@@H]2O[C@H](C)C[C@H](N(C)C)[C@H]2O)[C@](C)(OC)C[C@@H](C)C(=O)[C@H](C)[C@@H](O)[C@]1(C)O	inactive	–
CN1[C@@H]2CC[C@H]1CC(OC(=O)C(O)c1ccccc1)C2 (stereo not given in full)	inactive	–
CCC(C(=O)NC(=O)NC(C)=O)c1ccccc1 (stereo not given)	inactive	–
N[C@@H](CCC(=O)O)C(=O)O	inactive	–
CC(C#N)(CCC(=O)O)N=NC(C)(C#N)CCC(=O)O (stereo not given)	inactive	–

— PubChem BioAssay (Tox21)
